# Results published in PubChem BioAssay (Tox21).
# Results filed as inconclusive are left out. A number with no mark means an inactive call. Calls follow the shape of the dose curve; as a rule, active = well fitted cell-killing curve with a large enough effect in the repeat runs; inconclusive = weak or mixed curves, or effect the other way; inactive = no such curve, though single readings can be large or run the other way.
# Experiment: qHTS assay to identify small molecule agonists of the vitamin D receptor (VDR) signaling pathway - cell viability counter screen (AID 743224); also: nearly all actives have a fitted effect of over 50% in size
# Settings: VDR-bla HEK293T viability, CellTiter-Glo luminescence, 16 h; series mostly up to 62.6 µM; activity change, negative = cytotoxicity: at the top concentration
# Text: U.S. Tox21 Program National Center for Advancing Translational Sciences [NCATS] NIH Chemical Genomics Center [NCGC] U.S. Environmental Protection Agency [EPA] National Institutes of Environmental Health Sciences [NIEHS] National Toxicology Program [NTP] U.S. Food and Drug Administration [FDA] Tox21 Assay Overview: The vitamin D receptor (VDR), a member of nuclear hormone receptor superfamily, plays a critical role in calcium homeostasis and bone metabolism. It is also involved in cell differentiation and growth, and thrombogenicity. […] The cytotoxicity of the Tox21 compound library against the VDR-bla cell line was tested in parallel by measuring the cell viability using CellTiter-Glo assay (Promega, Madison, WI) in the same wells.
# Tox21 Assay Protocol Summary: VDR-bla cells were dispensed at 2,000 cells/6 uL/well into black wall/clear-bottom 1536-well plates using a Multidrop Combi (Thermo Fisher Scientific, Waltham, MA) dispenser. After the assay plates were incubated at a 37C and 5% CO2 for 4 h, 23 nL of compounds dissolved in DMSO, positive controls or DMSO only was transferred to the assay plate by a Pintool station (Kalypsys, San Diego, CA). The plates were incubated at 37C and 5% CO2 for 16 h. After 1 uL of LiveBLAzerTM B/G FRET substrate was added using a Bioraptr Flying Reagent Dispenser (FRD) workstation (Beckman Coulter, Indianapolis, IN, USA), the plates were incubated at room temperature for 2 h, and fluorescence intensity was measured by an Envision plate reader (PerkinElmer, Shelton, CT). For cell viability readout that measures cytotoxicity, 3 ul/well of CellTiter-Glo reagent was added into the assay plates using a FRD. After 30 min incubation at room temperature, the luminescence intensity in the plates was measured using a ViewLux (PerkinElmer) plate reader.
# % is scaled to controls: 0 for no effect and ±100 for the full control effect.
row,SMILES,"activity change, negative = cytotoxicity"
1,CCCCCCCCCCCCCCCCCCOCC(O)CO (stereo not given),-22.8%
2,NC(CS)C(=O)O (stereo not given),-0.812%
3,NC(=O)c1c(Cl)cccc1Cl,8.86%
4,O=C(O)c1cccc(C(=O)O)n1,7.43%
5,CC(C)c1cccc(O)c1,7.73% [at 81.1 µM]
6,O=[N+]([O-])c1ccc(Oc2ccc([N+](=O)[O-])cc2)cc1,-0.415% [at 81.1 µM]
7,NS(=O)(=O)c1cc2c(cc1C(F)(F)F)NC(Cc1ccccc1)NS2(=O)=O (stereo not given),4.01%
8,OCC(O)[C@@H](O)[C@H](O)[C@H](O)CO[C@H]1O[C@H](CO)[C@@H](O)[C@H](O)[C@H]1O (stereo not given in full),-16%
9,CCN1CCCC(OC(=O)C(c2ccccc2)c2ccccc2)C1 (stereo not given),0.761%
10,C=C(C)[C@@H]1CCC2=CC(=O)C[C@@H](C)[C@]2(C)C1,-3.89%
11,[O-][N+](=Nc1ccccc1)c1ccccc1,1.2%
12,COc1cc(C)cc(O)c1,-12.4%
13,CCCC(C)CO (stereo not given),-19.3%
14,CCC(=O)c1cccc(Cl)c1,-12.4% [at 81.1 µM]
15,CCC(=O)/C=C/c1ccc(OC)cc1,-1.17%
16,COCCOC(=O)CC#N,8.85%
17,CC(C)(C)C(=O)/C=C/c1ccc(Cl)cc1,17.4%
18,Cc1nccn1CC1CCc2c(c3ccccc3n2C)C1=O (stereo not given),16.5%
19,O=C(O)C1CCC1,0.617%
20,CC(C)(C)CC(C)(C)N,15.7%

row,SMILES,"activity change, negative = cytotoxicity"
1,Cn1ccc2cc3c(cc21)CCN3C(=O)Nc1cccnc1,7.68% [at 29.1 µM]
2,Cc1ccc(Nc2ccc(O)c3c2C(=O)c2ccccc2C3=O)cc1,8.12%
3,C=C(C)[C@H]1CC=C(C)CC1,13.2%
4,CCN1CCCC1CNC(=O)c1cc(S(N)(=O)=O)ccc1OC (stereo not given),-1.89%
5,CCCCCCC(=O)OCC,-3.03%
6,C=CCOc1nc(OCC=C)nc(OCC=C)n1,1.99%
7,C=CCn1c(=O)n([C@@H]2O[C@H](CO)[C@@H](O)[C@H]2O)c2nc(N)[nH]c(=O)c21,6.78%
8,CCCCNc1ccccc1,7.57%
9,O=S(=O)(O)c1ccccc1O,5.51%
10,O=C(O)C(O)[C@H](O)[C@@H](O)[C@H](O)[C@H](O)CO (stereo not given in full),19.5% [at 81.1 µM]
11,Cc1c(C)n(CCN(C)C)c2ccc(C(=O)OCCN(C)C)cc12,-14.5%
12,COc1cc(O)cc(O)c1,-2.29%
13,CC(C)(O)C(=O)c1ccc(OCCO)cc1,0.498%
14,CSc1nc(NC2CC2)nc(NC(C)(C)C)n1,-21.8%
15,OC[C@H]1O[C@@H]2O[C@H]3[C@H](O)[C@@H](O)[C@@H](O[C@H]4[C@H](O)[C@@H](O)[C@@H](O[C@H]5[C@H](O)[C@@H](O)[C@@H](O[C@H]6[C@H](O)[C@@H](O)[C@@H](O[C@H]7[C@H](O)[C@@H](O)[C@@H](O[C@H]8[C@H](O)[C@@H](O)[C@@H](O[C@H]9[C@H](O)[C@@H](O)[C@@H](O[C@H]1[C@H](O)[C@H]2O)O[C@@H]9CO)O[C@@H]8CO)O[C@@H]7CO)O[C@@H]6CO)O[C@@H]5CO)O[C@@H]4CO)O[C@@H]3CO,2.62% [at 29.1 µM]
16,O=C(O)CCNC(=O)c1ccc(N=Nc2ccc(O)c(C(=O)O)c2)cc1,6.59%
17,O=C1OC(=O)c2cc([N+](=O)[O-])ccc21,-5.28%
18,NCCNC(=O)c1ccc(Cl)cn1,-15.4%
19,Cc1cc(C)cc(OCC2CNC(=O)O2)c1 (stereo not given),7.93%
20,Oc1cc(O)c2c(c1)O[C@H](c1ccc(O)c(O)c1)[C@H](O)C2,-3.13%
